Rows were chosen to be rich in hits. Some 9% of all compounds tested hit in one or more screens of this group.
ALOX12 inh = ALOX12 (human) lipoxygenase inhibition; P18054; purified 12hLO, xylenol orange hydroperoxide absorbance; Potency, µM (highest dose often 108 µM), for the others: at the top dose activity change, negative = inhibition, usual class: inhibitors; hit rate 1.1% among 580,000; AID 1671190; note: % is set by controls: 0 for no effect and ±100 for the full control effect
Target sequence (P18054 whole entry, looked up): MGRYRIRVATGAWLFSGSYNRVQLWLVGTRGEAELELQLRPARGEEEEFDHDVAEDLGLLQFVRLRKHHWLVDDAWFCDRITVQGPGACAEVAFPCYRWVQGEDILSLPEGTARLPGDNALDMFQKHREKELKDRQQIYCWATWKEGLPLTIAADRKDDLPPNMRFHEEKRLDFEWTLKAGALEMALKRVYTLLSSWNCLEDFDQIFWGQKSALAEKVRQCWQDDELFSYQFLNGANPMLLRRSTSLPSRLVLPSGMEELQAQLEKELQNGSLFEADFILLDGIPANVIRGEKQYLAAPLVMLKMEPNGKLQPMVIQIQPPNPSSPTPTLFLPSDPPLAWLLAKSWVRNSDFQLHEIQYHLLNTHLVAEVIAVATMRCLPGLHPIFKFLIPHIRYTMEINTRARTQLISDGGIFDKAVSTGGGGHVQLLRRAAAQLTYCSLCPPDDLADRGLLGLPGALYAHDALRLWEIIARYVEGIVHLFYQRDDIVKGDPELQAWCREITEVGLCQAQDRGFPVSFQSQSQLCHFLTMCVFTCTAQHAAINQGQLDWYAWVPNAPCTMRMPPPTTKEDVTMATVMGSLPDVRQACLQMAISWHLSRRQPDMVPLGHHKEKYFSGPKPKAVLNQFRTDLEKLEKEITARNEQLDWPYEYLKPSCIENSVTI
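Hydroperoxide product was detected by ferrous iron/xylenol orange as the 573 to 405 nm absorbance ratio. Arachidonic acid at 40 uM (final) was turned over for 30 min at room temperature by 150 nM human 12hLO, pH 7.0 Hepes buffer, after 15 min compound preincubation.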
BAZ2B inh = blocks human BAZ2B; Q9UIF8; AlphaScreen BAZ2B-H3K14Ac peptide displacement; Potency, µM (series often up to 114 µM), inactives show at the highest dose activity change, negative = inhibition, actives largely listed as inhibitors; hit rate 4.4% among 360,000; note: % is set by controls: 0 for no effect and ±100 for the full control effect; nearly all actives have a fitted effect of over 60% in size
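In this displacement format the biotinylated H3(5-23) peptide acetylated at Lys14 serves as ligand at 50 nM, with BAZ2B at 50 nM in PBS pH 7.4 containing 0.01% Tween-20. Donor and acceptor beads are 10 ug/mL final.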
JMJD2A Tudor inh = inhibitors of human JMJD2A Tudor domain | Potency, µM (doses to about 114 µM), without a hit: at the highest dose activity change, negative = inhibition, most hits filed as inhibitors | AID 504339 | O75164 | AlphaScreen JMJD2A-Tudor / H3K4me3 peptide binding | hit rate 4.4% among 390,000; note: % is set by controls: 0 for no effect and ±100 for the full control effect; nearly all actives have a fitted effect of over 50% in size
G9a inh = blocks human histone lysine methyltransferase G9a; Q96KQ7; G9a H3K9 monomethylation, AlphaScreen, 2 h; Potency, µM (doses to about 102 µM), for the others: at the top dose activity, negative = inhibition, hits mostly inhibitors; hit rate 8.8% among 350,000; note: % is set by controls: 0 for no effect and ±100 for the full control effect; nearly all actives have a fitted effect of over 75% in size
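AlphaScreen read-out: biotin-H3K9 peptide (500 nM) methylation by 20 nM enzyme with 20 uM SAM, 2 h at room temperature after 15 min compound preincubation; anti-monomethyl H3K9 antibody plus donor/acceptor beads, 10 min dark.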
PLK1 PBD inh = PLK1 (human) polo-box domain binding inhibition | P53350 | Plk1 PBD binding of FITC phosphopeptide, fluorescence polarization | Potency, µM, without a hit: max response, negative = inhibition, hits mostly inhibitors | hit rate 2.8% among 360,000; note: series mostly up to about 57 µM; % is set by controls: 0 for no effect and ±100 for the full control effect; nearly all actives have a fitted effect of over 65% in size
HP1b binding inh = blocks HP1-beta chromodomain binding to methylated histone tails. Potency, µM (titrated, usually from 114 µM), without a hit: at the top dose activity change, negative = inhibition, actives largely listed as inhibitors. hit rate 0.56% among 390,000. AlphaScreen HP1-beta / biotin-H3K9me3 peptide binding. P83916; note: nearly all actives have a fitted effect of over 70% in size
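Compound inhibition of the preformed complex between 50 nM HP1-beta and 50 nM biotinylated H3K9me3 peptide was read by AlphaScreen. Buffer was PBS pH 7.4 with 0.01% Tween-20. Incubations ran 30 min at room temperature, with 10 ug/mL donor/acceptor beads.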
Starred values were filed as active, the others as inactive; i = inactive; u = inconclusive; x = no result shown; [ ] = dose if it differs, or a comment. Calls come from the whole dose curve; as a rule, active = well fitted curve in the direction sought with a large enough effect; inconclusive = small, poorly fitted or top-dose-only effect, or another doubt; inactive = no such curve, though single readings can be large; an effect the other way counts as inactive or inconclusive. Potency is the fitted concentration of half-maximal effect.

SMILES | ALOX12 inh | BAZ2B inh | JMJD2A Tudor inh | G9a inh | PLK1 PBD inh | HP1b binding inh
Cc1c(C(=O)N(Cc2ccc(Cl)cc2)CC2CCCO2)oc2ccc(F)cc12 (stereo not given) | u | 47% | 63% | 78%[59 µM] | x | 114%
CC(C)(C)c1ccc(C(=O)NNc2cc(Cl)cc(Cl)c2)cc1 | 148% | -10% | -2% | 22µM* | 5% | 65%
O=C(N/N=C/c1ccccn1)c1cc(-c2cccc3ccccc23)n[nH]1 | -5% | -2% | u | 29% | -22% | u
O=C1NC2(CCN(C(=O)c3ccc(Cl)c(F)c3)CC2)CC1c1ccccc1 (stereo not given) | -7% | x | x | x | x | x
COc1cc(N)c(C(O)c2nccc3cc(OC)c(OC)cc23)cc1OC (stereo not given) | 4% | u | -35% | x | -1% | 45%
Cc1nn(C)c(N)c1[N+](=O)[O-] | 0% | 3% | 10% | x | 2% | 8%
COc1ccc(C)cc1Nc1nc(C)nc2sc(C)cc12 | 10% | -13% | u | -12% | 30µM* | 14%
Fc1ccccc1-n1c(-c2ccc3ccccc3n2)n[nH]c1=S | u | u | -32% | -138%[59 µM] | -27% | 29%
Cc1onc(-c2c(Cl)cccc2Cl)c1C(=O)O/N=C(\C#N)c1ccccc1 | 0% | u | -22% | x | -10% | -16%
O=C(Nc1cnc(-c2ccccc2)nc1)c1ccco1 | -11% | x | x | x | x | x
COc1cc(/C=N/n2c(-c3ccc4c(c3)NC(=O)CO4)csc2=Nc2cccc(C)c2)ccc1O | u | 8.9µM* | u | 10µM* | -14% | u
Cc1ccc(CN2CCN(/N=C/c3cc([N+](=O)[O-])ccc3Cl)CC2)cc1 | -24% | 32µM* | 35µM* | u | -3% | u
Cc1ccccc1N1CC(O)(c2ccccc2)[N+]2=C1SCC2 (stereo not given) | u | 5% | -11% | 32µM* | -3% | 59%
CCCc1ccc(OCC(=O)Nc2scc(-c3cccs3)c2C(=O)OC)cc1 | u | 7% | -3% | u | x | 1%
C[N+]1(CCn2ccc3ccccc32)CCCCC1 | u | -5% | 25µM* | 50µM* | -4% | -5%
Cc1ccc(OCCOCCN(C)C)c(Cl)c1 | -18% | 79µM* | 40µM* | 8.9µM* | -4% | u
Cc1ccc(C(=O)/C=C\NCc2ccccc2)cc1 | 15% | -6% | -19% | -2% | 1% | 24%
Cc1nn(-c2ccccc2)c(Cl)c1C(=O)OCC(=O)NCCc1ccc(S(N)(=O)=O)cc1 | -21% | -24% | -17% | 50µM* | 1% | 21%
CC(=O)c1c(C)[nH]c(C(=O)OCC(=O)Nc2ccc(Cl)c(S(=O)(=O)N(C)C)c2)c1C | 0% | 71µM* | -25% | x | -5% | 23%
COc1ccc(CCC(=O)NCc2cn3ccc(C)cc3n2)cc1 | 7% | -2% | -23% | x | -6% | 59%
COC(=O)c1ccccc1NC(=O)Cc1nc(-c2ccccc2)sc1-c1ccc(C)cc1 | u | -3% | -12%[57.1 µM] | 45µM* | -12% | 46%
Clc1cccc(-c2nnc(SC/C=C/c3ccccc3)n2Cc2ccco2)c1 | u | 4% | -8% | -29%[59 µM] | -11% | 43%
C=CCN1CCc2cc(O)c(O)cc2C(c2ccccc2)C1 (stereo not given) | u | -6% | -24% | 10µM* | -9% | 10%
CC(C)CNc1oc(-c2ccc(S(=O)(=O)N3CCCCCC3)cc2)nc1C#N | 19% | x | x | x | x | x
CC(C)(C)c1ccc(C2CC2C(=O)N/N=C\c2ccc[nH]2)cc1 (stereo not given) | -11% | u | 56µM* | 40µM* | -1% | u
SMILES | ALOX12 inh | BAZ2B inh | JMJD2A Tudor inh | G9a inh | PLK1 PBD inh | HP1b binding inh
CCOC(=O)c1c(NC(=O)CSc2nnc(-c3ccccc3C)n2C)sc(C(C)=O)c1C | 0% | 50µM* | -31% | u | -21% | -17%
COc1cc2c(cc1NC(=O)c1cccc([N+](=O)[O-])c1)oc1ccccc12 | 84% | 4% | -17% | 50µM* | -11% | -14%
CN(C)S(=O)(=O)c1ccc(N2CCCC2)c(C(=O)Nc2ccccc2Br)c1 | u | 6% | -17% | 45µM* | 2% | 28%
CCOC(=O)c1c(NC(=O)c2ccc(Cl)s2)sc(C)c1C | 0% | 22% | 4% | 4% | -12% | 81%
Cc1ccc2c(c1)c1c(n2CCc2ccc(C)nc2)CCN(C)C1 | u | -5% | -11% | 5%[2.33 µM] | x | 14%
CC(=O)c1cccc(N(CC(=O)N2CCCCC2)S(C)(=O)=O)c1 | 11% | -5% | -13% | 2% | 1% | 3%
C/C(=N\NC(=S)NC1CCCCC1)c1ccccc1 | 25µM* | u | -14% | 18%[59 µM] | -3% | 9%
NC(=O)c1c(NC(=O)Cc2cccs2)sc2c1CCC2 | 0% | -6% | -11% | 19%[12.7 µM] | -5% | 37%
Cc1ccsc1CCNC(=O)C1CCC(=O)N(CCc2cccc(F)c2)C1 (stereo not given) | 3% | -5% | -14% | x | -1% | 46%
Fc1ccc(/C=C2\CCCC3=C2NC(=S)NC3c2ccc(F)cc2)cc1 (stereo not given) | x | u | x | 22µM* | x | x
Cc1csc2c(=O)sc(NC(=O)c3cccs3)nc12 | 16% | 50µM* | -28% | u | -14% | 1%
O=C(OCC(=O)N1N=C(c2ccc(Cl)cc2)CC1c1ccco1)c1ccco1 (stereo not given) | -20% | -28% | -28% | u | 2% | 12%
COc1ccc(-c2nnc(C3CCN(S(=O)(=O)c4cccc(Cl)c4)CC3)o2)cc1 | -9% | -8% | u | 11µM* | x | 25%
CCOc1ccc(C2c3c(oc4cc(C)c(C)cc4c3=O)C(=O)N2CCCN2CCOCC2)cc1 (stereo not given) | -23% | 9% | -15% | 28µM* | -10% | 45%
COc1ccc2oc(CNC(=O)C3CCN(CC(N)=O)CC3)nc2c1 | 76% | x | x | x | x | x
O=C1c2ccccc2NC2(CCCC2)N1O | u | -29% | -13% | 35µM* | -2% | 24%
COc1ccccc1C(=O)Nc1nc2ccccc2[nH]1 | 10% | 5% | u | u | 21µM* | -17%[57 µM]
COCCn1c(=S)[nH]c2ncccc2c1=O | u | -23% | 14µM* | u | 2% | 16%
CCc1ccc(S(=O)(=O)ON2C(=O)c3ccccc3C2=O)cc1 | u | u | 50µM* | u | 8.4µM* | 35µM*
